Bioassay records: PubChem, National Center for Advancing Translational Sciences (NCATS)
Rows were chosen to be rich in hits. Some 3.7% of all compounds tested hit in one or more screens of this group.
WRN helicase inh: WRN helicase (human) inhibition; Q14191; WRN helicase unwinding, fluorescent forked duplex, kinetic; Potency, µM (titrated, usually from 114 µM), inactives show at the highest dose activity change, negative = inhibition, usual class: inhibitors; 360,000 tested, 0.46% active; AID 651768; note: potency is the fitted concentration of half-maximal effect; % is set by controls: 0 for no effect and ±100 for the full control effect; nearly all actives have a fitted effect of over 55% in size
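Fluorescence dequenching readout, ex 525 nm/em 598 nm, kinetic mode: forked duplex DNA (100 nM final) with adjacent fluorophore and quencher unwound by WRN (20 nM final) with 2 mM ATP. Compound preincubation 15 min, room temperature.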
VDR inhibitor: vitamin D3 receptor (human) inhibition. P11473. VDR-SRC2-3 peptide fluorescence polarization, 2 h. AID 504847. 400,000 tested, 0.93% active. Potency, µM, for the others: max response, negative = inhibition, hits mostly inhibitors; note: potency is the fitted concentration of half-maximal effect; % is set by controls: 0 for no effect and ±100 for the full control effect
Target sequence (P11473 whole entry, looked up): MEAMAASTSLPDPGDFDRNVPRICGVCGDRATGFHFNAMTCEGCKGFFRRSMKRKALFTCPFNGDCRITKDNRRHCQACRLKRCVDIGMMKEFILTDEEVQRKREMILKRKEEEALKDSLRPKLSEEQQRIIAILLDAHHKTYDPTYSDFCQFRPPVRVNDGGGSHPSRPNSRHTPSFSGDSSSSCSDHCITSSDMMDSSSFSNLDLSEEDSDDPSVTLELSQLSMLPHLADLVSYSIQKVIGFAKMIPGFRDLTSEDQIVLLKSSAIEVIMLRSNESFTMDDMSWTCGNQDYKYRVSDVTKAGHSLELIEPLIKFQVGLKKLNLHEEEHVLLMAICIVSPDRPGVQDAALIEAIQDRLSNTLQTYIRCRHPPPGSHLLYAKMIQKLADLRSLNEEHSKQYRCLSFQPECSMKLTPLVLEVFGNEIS
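Reagent solutions, kept cold and dark, are dispensed first; compounds are then pinned in at 23 nl, plates briefly spun, and incubated 2 h at ambient temperature. Inhibition of VDR–SRC2-3 peptide binding is read by fluorescence polarization.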
PLK1 PBD inh: blocks phosphopeptide binding to human PLK1 polo-box domain; Plk1 PBD binding of FITC phosphopeptide, fluorescence polarization; AID 720504; 360,000 tested, 2.8% active; Potency, µM, for the others: max response, negative = inhibition, usual class: inhibitors; P53350; note: potency is the fitted concentration of half-maximal effect; series mostly up to about 57 µM; % is set by controls: 0 for no effect and ±100 for the full control effect; nearly all actives have a fitted effect of over 65% in size
TCR act: activators of T cell receptors; 330,000 tested, under 10 active; primary human leukocytes, anti-CD3, IL-2 HTRF, 48 h; Potency, µM (titrated, usually from 9.22 µM), without a hit: top-dose activation of IL-2 secretion, actives largely listed as activators; note: % of control where 0% means no effect
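Primary human leukocytes were stimulated with a-CD3 beads plus compounds for 48 hr without co-stimulation; secreted IL-2 was quantified by HTRF using a-IL-2-K (europium cryptate) and a-IL-2-d2, excited at 320nm with acceptor emission read at 665nm.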
PI5P4K alpha inh: PI5P4K alpha (human) kinase inhibition; P48426; PI5P4Kalpha enzyme, ADP-Glo luminescence, 60 min; active compounds read low; max response, %; 330,000 tested, 1.2% active; AID 652105; active = max response of -50% or lower; inconclusive = between -30% and -50%; inactive = -30% or higher; note: value at the top dose of about 77 µM; % is set by controls: 0 for no effect and ±100 for the full control effect
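Single end-point luminescence (ADP-Glo) quantified ADP from PI5P4Kalpha turnover; ATP 5 microM final, 1 h at RT, 0.1% CHAPS and 0.28 mM EGTA in HEPES pH 7.4.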
FEN1 inhibitor: inhibitors of human flap endonuclease 1; Recombinant FEN1 flap cleavage, fluorescence, 15 min; 390,000 tested, 0.35% active; P39748; Potency, µM (top dose mostly 114 µM), inactives show at the top dose activity change, negative = inhibition, most hits filed as inhibitors; note: potency is the fitted concentration of half-maximal effect; % is set by controls: 0 for no effect and ±100 for the full control effect; nearly all actives have a fitted effect of over 65% in size
Target sequence (P39748 whole entry, looked up): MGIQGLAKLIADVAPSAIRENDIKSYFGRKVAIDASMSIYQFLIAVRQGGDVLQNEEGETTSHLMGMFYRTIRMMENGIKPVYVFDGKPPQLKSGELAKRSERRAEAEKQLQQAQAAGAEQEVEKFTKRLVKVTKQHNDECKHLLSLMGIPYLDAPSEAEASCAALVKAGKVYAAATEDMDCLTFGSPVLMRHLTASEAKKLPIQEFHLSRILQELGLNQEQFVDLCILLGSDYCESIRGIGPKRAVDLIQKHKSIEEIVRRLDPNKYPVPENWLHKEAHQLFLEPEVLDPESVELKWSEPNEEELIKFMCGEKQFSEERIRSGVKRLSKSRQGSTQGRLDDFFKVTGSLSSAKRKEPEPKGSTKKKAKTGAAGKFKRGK
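Quantitative HTS format: each compound was titrated, incubated with 10 nM nuclease for 15 min at room temperature, then challenged with flap substrate at 50 nM final. Signal change over 15 min gave concentration–effect curves.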
An asterisk follows results filed as active; ? = inconclusive; . = not tested or not shown; ! = not confirmed by another sample; [ ] = remark or other dose. Unless noted, calls come from the whole dose curve; as a rule, active = well fitted curve in the direction sought with a large enough effect; inconclusive = small, poorly fitted or top-dose-only effect, or another doubt; inactive = no such curve, though single readings can be large; an effect the other way counts as inactive or inconclusive.

SMILES	WRN helicase inh	VDR inhibitor	PLK1 PBD inh	TCR act	PI5P4K alpha inh	FEN1 inhibitor
c1nc(NCc2ccc3c(c2)OCO3)c2cc(-c3ccoc3)ccc2n1	.	-3.6%	.	2.8%	.	-14.0%
O=C(O)/C=C/C(=O)Nc1ccc2c(c1)C(=O)c1ccccc1C2=O	-16.2%[11.6 µM]	-20.6%	-6.0%	11.4%	-64.8*	?
CC(Sc1nc2ccc(C(=O)c3ccccc3)cc2[nH]1)C(=O)O (centres undefined)	?	1.9%	-11.6%	.	-52.5*	3.4%
COc1cc(/C=C2\SC(=O)N(Cc3ccc(F)cc3)C2=O)cc([N+](=O)[O-])c1O	-14.0%[11.6 µM]	?	26.7µM*	-6.3%	?	?
CC(C)[C@H](NS(=O)(=O)c1ccc2c(c1)OCCO2)C(=O)OCC(=O)Nc1ccccc1Cl	-7.6%	1.6%	-1.2%	-2.0%	4.0	-6.8%
O=C1CCC/C1=C/Nc1cccc(F)c1	-22.6%	?	18.9µM*	-10.6%	-13.5	4.5%
COc1c2c(c(C(=O)/C=C/C(C)=C/c3ccccc3)c3c1OCO3)CCN(C)C2	.	44.7µM*	.	.	.	.
CC(=O)N1CCN(C(=S)c2ccc(Cl)cc2)CC1	-3.3%	-2.8%	21.2µM*	-2.5%[46.1 µM]	3.4	-6.7%
CCCNC(=O)CC(NS(=O)(=O)c1ccc(Cl)cc1)c1ccco1 (centres undefined)	-4.2%	7.0%	-4.1%	6.6%	-2.1	-10.4%
CCOc1ccccc1OCc1nn2c(COc3ccccc3)nnc2s1	-21.2%	31.6µM*	4.74µM*	2.5%	.	-3.0%
COc1cc(-c2nn3c(Cc4ccccc4)nnc3s2)cc(OC)c1OC	-9.3%	-15.2%	26.7µM*	-5.6%	.	-1.6%
CCOC(=O)c1sc(N2N=C(C)/C(=C\c3ccc(OCC(=O)OC)cc3)C2=O)nc1C	-29.8%	?	13.4µM*	-10.1%[46.1 µM]	-5.3	-1.4%
COC(=O)c1sc(N2C(=O)C(O)=C(C(=O)c3ccc(C)o3)C2c2cccs2)nc1C (centres undefined)	-10.0%	-14.9%	26.7µM*	6.5%	-29.3	-0.2%
S=c1[nH]nc(-c2ccc(Cl)cc2)n1/N=C/C=C/c1ccco1	-26.4%	-7.0%	26.7µM*	3.7%	?	-14.9%
COc1cc(/C=C(\C#N)C(=O)c2c[nH]c3ccccc23)cc(OC)c1O	?	12.0%	46.9%	-0.2%	-75.4*	?
COc1ccc(NC(=O)c2ccco2)cc1NC(=O)COc1cc(C)ccc1C(C)C	.	-12.3%	.	.	.	?
Cc1ccc([C@H]2C(C(=O)O)=CC[C@@H](c3ccc(Cl)c(Cl)c3)N2S(=O)(=O)c2ccc(C)cc2)cc1	-4.5%	-26.2%	29.9µM*	6.4%	-3.7	-0.5%
CCc1ccccc1NC(=O)C1(S(=O)(=O)c2ccc(Cl)cc2)CC1	.	12.6%	.	.	.	-13.2%
CCCn1nnnc1NCc1c(F)cccc1Cl	3.2%	?	8.44µM*	2.1%	-15.5	14.2%
CCCN1CNc2c(c(=O)[nH]c(=S)n2CCC(C)C)C1	.	-8.9%	.	.	.	-5.4%
CS(=O)(=O)Nc1cccc(-c2ccc3ncnc(N4CCOCC4)c3c2)c1	.	44.7µM*	.	.	.	.
CCc1ccc(/C=C(/C#N)C(N)=S)s1	0.1%	12.4%	-17.8%	4.1%	-1.4	10.9%
O=C(NCc1ccc2c(c1)OCO2)C1CCCN(S(=O)(=O)c2cccc3nonc23)C1 (centres undefined)	-6.5%	-6.1%	26.7µM*!	-2.6%	?	1.2%
COc1cc2c(NC3CCN(C)CC3)nc(N3CCCN(C)CC3)nc2cc1OCCCN1CCCC1	.	.	.	.	.	10µM*
CC(NC(=O)/C(C#N)=C/c1ccco1)c1ccccc1 (centres undefined)	1.8%	-11.8%	-3.9%	-4.0%	-10.0	11.0%
SMILES	WRN helicase inh	VDR inhibitor	PLK1 PBD inh	TCR act	PI5P4K alpha inh	FEN1 inhibitor
O=C(NNc1nc2c(F)cccc2s1)c1cc(=O)c2ccccc2o1	-19.1%[57.1 µM]	?	-4.7%	-12.1%	-51.1*	0.6%
Cc1ccc(C(=O)Oc2ccc(C(=O)COC(=O)C3CC(=O)N(Cc4ccco4)C3)cc2)cc1 (centres undefined)	?	-16.4%	?	-2.5%[46.1 µM]	?	-23.6%
CCN(CC)c1ccc(C(=S)N2CCN(c3ccccc3)CC2)cc1	-4.0%	-7.4%	13.4µM*	-2.0%	7.1	-10.3%
CN=c1scc(-c2cccs2)n1/N=C/c1ccc(O)c(O)c1O	?	?	6.7µM*	-3.4%[46.1 µM]	-75.4*	35.5µM*
COc1ccc(N(C(=O)C(C)C)S(=O)(=O)c2cccs2)cc1	7.4%	-6.5%	0.1%	.	.	?
CC1CCc2c(sc(NS(=O)(=O)c3ccccc3)c2C(=O)OC(C)C)C1 (centres undefined)	-17.8%	?	16.8µM*	5.1%[46.1 µM]	-1.7	-1.6%
CCOc1ccc(C2C(C(=O)Nc3ccccc3C)=C(C)Nc3nnnn32)cc1 (centres undefined)	.	-1.2%	.	.	.	0.1%
COCc1nnc(NC(=O)CCCOc2ccccc2OC)s1	3.5%	-17.4%	26.7µM*	-7.9%	-16.9	4.8%
CCC(=O)N1c2ccccc2CC1C(=O)NCc1ccc(N(C)C)cc1 (centres undefined)	.	9.9%	.	.	.	19.9%
COc1ccc(CNC(=O)N2CCN(c3cccc(C)c3C)CC2)cc1OC	-8.6%	5.2%	-1.1%	2.6%	6.4	-3.2%
COc1cn(CC(=O)Nc2ccc(C)cc2)c(CN2CCCCC2)cc1=O	.	1.2%	.	.	.	-3.8%
Cc1cccc(NC(=S)N2CCN(Cc3ccccc3)CC2)c1C	-8.0%	-5.3%	-3.0%	-0.2%[46.1 µM]	3.7	-10.7%
COc1ccc(C2CC(c3ccccc3)Oc3c(C)ccc(C)c32)cc1 (centres undefined)	.	-5.2%	.	.	.	-0.4%
COc1ccc(Cn2ccc3nc(C)c(C(=O)N4CCN(c5ccccc5OC)CC4)cc3c2=O)cc1	.	8.4%	.	.	.	-1.9%
COc1ccc(C(=O)NNC(=O)C(=O)Nc2ccc(C)cc2)cc1	-24.7%	0.1%	3.6%	0.2%	-2.8	-10.8%
Nc1c(C(=O)Nc2ccccc2)sc2nc(N3CCOCC3)c3c(c12)CCCC3	-1.1%	.	?	.	?	.
CCOc1ccc(CCNC(=O)c2nc(-c3cccc(F)c3)n3c2CCCCC3)cc1OCC	.	-4.2%	.	.	.	-12.4%
CCN(CC)CCCNC(=O)c1ccc(Cl)c(S(=O)(=O)Nc2ccccc2OC)c1	-9.3%	-7.5%	-4.9%	4.0%	0.2	-8.5%
CCOC(=O)c1c(N)ssc1=S	-15.7%	-25.8%	6.7µM*	3.9%	.	-8.4%
Cc1cc(N2CCN(c3ccc(F)cc3)CC2)n2nc(-c3ccc(Cl)cc3)nc2n1	.	-2.4%	.	.	.	0.5%
O=C(O)c1cc(NN=Nc2cccc(S(=O)(=O)O)c2)cc([N+](=O)[O-])c1	-1.2%	-16.8%	-3.7%	1.9%	-55.5*	6.3%
CC1=NN(C(=O)c2c(Br)cnn2C)C(O)(C(F)(F)F)C1 (centres undefined)	15.9%	-14.4%	10.6µM*	-2.7%	-25.9	2.9%
CCSc1nn(CC(=O)Nc2cccc(Cl)c2)c(N)c1S(=O)(=O)c1ccc(OC)cc1	.	5.7%	.	.	.	-11.3%
Cc1cc(OC(C)C(=O)NCc2ccncc2)c2c(C)c(C)c(=O)oc2c1 (centres undefined)	-6.6%	?	11.9µM*	0.3%	-12.0	-15.4%
CCN(CC)CCNC(=O)c1ccc(Cl)c(S(=O)(=O)Nc2ccccc2OC)c1	6.2%	-3.4%	23.8µM*	3.5%	-9.8	-3.3%
S=c1[nH]nc(Cc2ccc(Br)cc2)n1/N=C/c1ccc(Cl)cc1	-0.7%	79.4µM*	3.36µM*	-4.8%	-4.9	1.0%
CCOC(=O)c1sc(N)c(C#N)c1CSc1nnc(C2CC2)n1N	-5.4%	-2.2%	-8.3%	-1.4%	.	8.4%
Cc1ccccc1OCC(=O)Nc1ccc(NC(=O)c2ccco2)cc1	6.0%	-15.7%	21.2µM*	-5.3%	-15.9	-3.5%
COc1ccc(N=Cc2c(O)[nH]c3ccccc23)cc1	1.8%	-1.1%	0.4%	6.1%	.	10.9%
CCn1c(SCC(=O)c2ccc(O)c(O)c2)nnc1-c1ccccc1OC	20µM*	0.8%	-4.1%	-1.5%	-17.0	2.2%
